Measurements reported in PubChem BioAssay (NCATS).
Records with an inconclusive call do not appear. Activity calls are given as the source filed them. Unless noted, calls follow the shape of the dose curve; as a rule, active = well fitted curve in the direction sought with a large enough effect; inconclusive = small, poorly fitted or top-dose-only effect, or another doubt; inactive = no such curve, though single readings can be large; an effect the other way counts as inactive or inconclusive.

What was measured:
[1] = AP1 Signaling Pathway (AID 357; active = well fitted curve in either direction with a large enough effect, not every such curve was filed as active;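 also: ME-180 reporter cells stimulated with EGF at its EC50 level; % is scaled to controls: 0 for no effect and ±100 for the full control effect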); conditions: ME-180 AP-1-bla reporter, EGF-induced, beta-lactamase ratio, 5 h; at 38 µM (top of the series)
Procedure, shortened: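 Titration-series screen for positive or negative modulators of EC50 EGF-induced signaling in ME-180 cells carrying an AP-1-driven beta-lactamase reporter. After 5 hours at 37 degrees Celsius, CCF4 460nm/530nm emission ratio gave %Activity; AC50 values derived.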

[2] = NFAT Signaling Pathway (AID 444; active = well fitted curve in either direction with a large enough effect, not every such curve was filed as active;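 also: carbachol stimulus at about its EC50 of 1 µM final; % is scaled to controls: 0 for no effect and ±100 for the full control effect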); conditions: Jurkat NFAT-bla M1, carbachol, beta-lactamase ratio, 5 h; at 38 µM (top of the series)
Procedure, shortened: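 Jurkat cells carrying an NFAT-driven β-lactamase reporter and co-transfected muscarinic M1 receptor were treated with compound plus carbachol (1 uM final, an EC50 level) for 5 h at 37 °C. CCF4 loading followed for 1 h at RT; 460/530 nm ratio gave %activity.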

[3] = Stat Signaling Pathway (AID 446; active = well fitted curve in either direction with a large enough effect, not every such curve was filed as active;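 also: ME-180 cervical cancer cells given 40 pM IL-6 alongside compound; SIE-controlled beta-lactamase reporter measured as 460/530 nm FRET emission ratio; % is scaled to controls: 0 for no effect and ±100 for the full control effect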); conditions: ME-180 SIE beta-lactamase reporter, IL-6 stimulated, 5 h; at 38 µM (top of the series)
Procedure, shortened: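 ME-180 SIE-bla cells; overnight plating; cpd + IL-6 40 pM, 5 h, 37 C; LiveBLAzer 2.5 h RT; 460/530 nm emission ratio. Normalized to 300 pM IL-6 and 125 nM JAK inhibitor controls.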

[4] = biological target: Glucocorticoid receptor (Homo sapiens) (UniProt P04150); experiment: GR-GFP Redistribution (AID 450;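 active = compounds whose dose series gives a full or clear partial fitted curve of increased nuclear translocation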; also: potency is read from the fitted curve at half-maximal effect); conditions: U2OS GR-GFP nuclear translocation, laser cytometry, 2 h
Sequence of Glucocorticoid receptor (Homo sapiens) (P04150 whole entry, looked up, the tested form may be a part): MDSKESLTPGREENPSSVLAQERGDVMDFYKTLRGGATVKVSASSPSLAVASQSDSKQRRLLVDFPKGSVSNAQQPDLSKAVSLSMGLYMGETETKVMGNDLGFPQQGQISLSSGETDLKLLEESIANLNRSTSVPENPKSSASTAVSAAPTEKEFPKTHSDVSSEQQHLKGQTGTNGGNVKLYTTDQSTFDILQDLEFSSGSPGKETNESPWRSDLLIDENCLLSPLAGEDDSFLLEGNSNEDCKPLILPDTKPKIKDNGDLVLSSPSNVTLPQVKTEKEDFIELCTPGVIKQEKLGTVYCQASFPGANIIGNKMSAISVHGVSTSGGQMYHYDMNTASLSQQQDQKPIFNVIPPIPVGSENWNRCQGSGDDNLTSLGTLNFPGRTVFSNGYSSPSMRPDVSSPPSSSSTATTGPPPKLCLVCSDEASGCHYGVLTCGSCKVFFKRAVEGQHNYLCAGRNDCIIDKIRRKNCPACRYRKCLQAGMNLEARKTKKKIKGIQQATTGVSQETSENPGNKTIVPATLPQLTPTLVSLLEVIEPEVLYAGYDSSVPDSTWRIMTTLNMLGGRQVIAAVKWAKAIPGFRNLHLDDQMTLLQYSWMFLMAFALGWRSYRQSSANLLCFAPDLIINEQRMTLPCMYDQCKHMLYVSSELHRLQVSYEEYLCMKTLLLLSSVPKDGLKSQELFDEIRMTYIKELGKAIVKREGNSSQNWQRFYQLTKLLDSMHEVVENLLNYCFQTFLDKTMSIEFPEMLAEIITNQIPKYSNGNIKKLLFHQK

[5] = biological target: Glucocorticoid receptor (Homo sapiens) (UniProt P04150); experiment: GR-EFC Redistribution (AID 451; calls by dose curve; also: potency is read from the fitted curve at half-maximal effect); conditions: CHO-K1 GR-EFC translocation, beta-gal luminescence, 2 h
Procedure, shortened: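 CHO-K1 cells stably expressing nuclear-localized β-gal enzyme acceptor and GR fused C-terminally to the enzyme donor fragment; ligand-driven nuclear translocation restores β-gal by complementation. Compounds titrated up to 46 uM final, 2 h at 37 °C; luminescence read.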

[6] = biological target: Mitogen-activated protein kinase 10 (Mus musculus) (UniProt Q61831); experiment: JNK3 AlphaScreen Assay (AID 530; active = well fitted curve in either direction with a large enough effect, not every such curve was filed as active;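 also: kinase came from lysate of stimulated human HepG2 cells; signal reports phosphorylation of biotinylated GST-cJun 1-79 at Ser73 with 10 µM ATP; % is scaled to controls: 0 for no effect and ±100 for the full control effect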)
Procedure, shortened: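 JNK3 came from HepG2 lysates pre-activated with IL-1beta and TNF-alpha and phosphorylated biotinylated GST-cJun (1-79) at 10 uM ATP, pH 7.6, room temperature. Compounds were titrated. AlphaScreen signal used anti-phospho-cJun (Ser73) antibody.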

[7] = biological target: 3',5'-cyclic-AMP phosphodiesterase 4B (Homo sapiens) (UniProt Q07343); experiment: qHTS Assay for Inhibitors of PDE-IV (AID 607; active = well fitted activation curve with a large enough effect in the main read-out, with a control signal flat, not every such curve was filed as active; also: % of control where 0% means no effect)
Sequence of 3',5'-cyclic-AMP phosphodiesterase 4B (Homo sapiens) (Q07343 whole entry, looked up): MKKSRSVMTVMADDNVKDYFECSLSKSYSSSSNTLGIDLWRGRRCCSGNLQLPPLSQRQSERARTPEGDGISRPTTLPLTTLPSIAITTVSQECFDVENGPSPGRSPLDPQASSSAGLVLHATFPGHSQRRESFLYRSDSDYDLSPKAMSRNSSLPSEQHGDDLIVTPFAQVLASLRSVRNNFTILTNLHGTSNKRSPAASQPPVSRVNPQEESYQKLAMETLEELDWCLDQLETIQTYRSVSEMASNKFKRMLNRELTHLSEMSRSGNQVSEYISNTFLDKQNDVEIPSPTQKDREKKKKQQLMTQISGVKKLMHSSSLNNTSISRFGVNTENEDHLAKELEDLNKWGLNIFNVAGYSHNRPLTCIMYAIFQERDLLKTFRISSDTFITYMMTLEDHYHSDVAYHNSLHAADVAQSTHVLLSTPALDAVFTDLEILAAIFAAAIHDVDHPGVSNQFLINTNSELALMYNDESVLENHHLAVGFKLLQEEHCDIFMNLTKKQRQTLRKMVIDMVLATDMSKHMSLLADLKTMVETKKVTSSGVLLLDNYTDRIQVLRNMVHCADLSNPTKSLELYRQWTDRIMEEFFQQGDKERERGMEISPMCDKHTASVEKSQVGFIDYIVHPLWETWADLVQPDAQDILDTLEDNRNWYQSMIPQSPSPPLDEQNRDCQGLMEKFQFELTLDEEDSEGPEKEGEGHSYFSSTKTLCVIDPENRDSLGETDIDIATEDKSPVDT
Procedure, shortened: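 ACTOne HEK293 cells carry a modified cAMP-gated CNG channel and express endogenous PDE4; plated 1000 cells/well, compounds up to 22.9 uM final. Membrane-potential dye fluorescence (ex 535/em 590) was read; parental cells received 10 uM forskolin + 100 uM RO 20-1724.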

[8] = biological target: Guanine nucleotide-binding protein G(i) subunit alpha-1 (Homo sapiens) (UniProt P63096); experiment: qHTS Assay for Inhibitors of RGS12 GoLoco Motif Activity (Green Fluorophore) (AID 879);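 also: 0% = labeled peptide with Gαi1 and full inhibition = labeled peptide alone without protein; negative values mean loss of peptide binding seen as reduced polarization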
Sequence of Guanine nucleotide-binding protein G(i) subunit alpha-1 (Homo sapiens) (P63096 whole entry, looked up): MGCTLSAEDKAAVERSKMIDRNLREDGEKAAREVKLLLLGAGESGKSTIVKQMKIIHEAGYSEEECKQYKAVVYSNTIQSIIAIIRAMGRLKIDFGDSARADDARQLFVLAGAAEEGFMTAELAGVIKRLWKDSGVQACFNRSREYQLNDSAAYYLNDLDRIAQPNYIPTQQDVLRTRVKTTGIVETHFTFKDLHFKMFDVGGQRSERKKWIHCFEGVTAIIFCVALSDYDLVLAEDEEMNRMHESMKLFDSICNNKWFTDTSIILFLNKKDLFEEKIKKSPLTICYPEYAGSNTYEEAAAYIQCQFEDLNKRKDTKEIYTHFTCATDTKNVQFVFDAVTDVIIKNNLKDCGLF
Procedure, shortened: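 Fluorescence polarization assay: 50 nM Gαi1 with 10 nM FITC-labeled RGS12 GoLoco peptide in 10 mM Tris pH 7.5, 150 mM NaCl, 0.1 mM GDP, 0.05% NP40, 10 min at room temperature with compound.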

[9] = biological target: Cytochrome P450 2C9 (Homo sapiens) (UniProt P11712); experiment: qHTS Assay for Inhibitors and Substrates of Cytochrome P450 2C9 (AID 883); also: % is scaled to controls: 0 for no effect and ±100 for the full control effect; nearly all actives have a fitted effect of over 60% in size
Sequence of Cytochrome P450 2C9 (Homo sapiens) (P11712 whole entry, looked up): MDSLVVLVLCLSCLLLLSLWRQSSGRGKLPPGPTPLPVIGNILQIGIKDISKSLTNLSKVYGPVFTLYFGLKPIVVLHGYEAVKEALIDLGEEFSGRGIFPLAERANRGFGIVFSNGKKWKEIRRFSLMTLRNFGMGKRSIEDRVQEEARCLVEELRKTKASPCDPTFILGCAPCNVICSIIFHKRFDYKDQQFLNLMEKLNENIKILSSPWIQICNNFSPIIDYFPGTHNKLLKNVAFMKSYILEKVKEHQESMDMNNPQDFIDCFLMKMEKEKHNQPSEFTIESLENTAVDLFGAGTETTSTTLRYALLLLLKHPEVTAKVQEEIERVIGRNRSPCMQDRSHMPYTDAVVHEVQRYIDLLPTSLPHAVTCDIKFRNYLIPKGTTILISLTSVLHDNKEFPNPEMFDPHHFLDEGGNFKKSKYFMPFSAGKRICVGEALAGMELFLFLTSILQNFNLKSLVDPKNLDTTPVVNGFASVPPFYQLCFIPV
Procedure, shortened: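 Human CYP2C9 (10nM) hydroxylated Luciferin-H (100uM, at its KM) to luciferin in 25mM KPO4. Compound was preincubated 10 min at 37C, then NADPH regeneration started a 60 min reaction at 37C. Luminescence was read after detection reagent, normalized to 57uM sulphaphenazole.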

[10] = biological target: Cytochrome P450 3A4 (Homo sapiens) (UniProt P08684); experiment: qHTS Assay for Activators of Cytochrome P450 3A4 (AID 885); also: nearly all actives have a fitted effect of over 65% in size
Sequence of Cytochrome P450 3A4 (Homo sapiens) (P08684 whole entry, looked up): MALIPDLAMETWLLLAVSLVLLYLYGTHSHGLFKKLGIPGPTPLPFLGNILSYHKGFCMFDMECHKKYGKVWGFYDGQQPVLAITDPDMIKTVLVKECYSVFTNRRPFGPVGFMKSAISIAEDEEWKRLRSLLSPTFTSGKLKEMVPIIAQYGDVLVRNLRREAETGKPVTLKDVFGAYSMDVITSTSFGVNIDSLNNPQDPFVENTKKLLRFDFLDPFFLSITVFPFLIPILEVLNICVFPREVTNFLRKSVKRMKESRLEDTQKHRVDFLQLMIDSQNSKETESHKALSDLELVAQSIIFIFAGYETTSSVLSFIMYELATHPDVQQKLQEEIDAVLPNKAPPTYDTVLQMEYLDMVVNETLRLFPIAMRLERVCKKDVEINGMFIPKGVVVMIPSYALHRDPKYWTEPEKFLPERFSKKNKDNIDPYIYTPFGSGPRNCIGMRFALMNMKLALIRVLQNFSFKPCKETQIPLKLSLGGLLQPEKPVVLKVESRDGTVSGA
Procedure, shortened: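 20nM CYP3A4 + 25uM Luciferin-PPXE (=KM), 200mM KPO4; cpd 10 min RT; NADPH regen, 60 min RT; stop w/ detection buffer, 20 min; luminescence. Normalized to 57 uM ketoconazole.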

[11] = qHTS Assay for Identification of Small Molecule Agonists for Thrombopoietin (TPO) Signaling Pathway (AID 917); also: % is scaled to controls: 0 for no effect and ±100 for the full control effect
Procedure, shortened: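 Luminescence from a Glycoprotein IIb promoter–driven luciferase reporter served as read-out in murine Ba/F3 cells carrying the human TPO receptor. Cells, deprived of IL-3 overnight, received compounds with 26 pM TPO and were incubated 24 hrs at 37 C.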

[12] = biological target: Pyruvate kinase (Leishmania mexicana) (UniProt Q27686); experiment: qHTS Validation Assay for Inhibitors of Leishmania Mexicana Pyruvate Kinase (AID 945);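 also: 0% = DMSO only neutral control wells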
Sequence of Pyruvate kinase (Leishmania mexicana) (Q27686 2-499 E452W): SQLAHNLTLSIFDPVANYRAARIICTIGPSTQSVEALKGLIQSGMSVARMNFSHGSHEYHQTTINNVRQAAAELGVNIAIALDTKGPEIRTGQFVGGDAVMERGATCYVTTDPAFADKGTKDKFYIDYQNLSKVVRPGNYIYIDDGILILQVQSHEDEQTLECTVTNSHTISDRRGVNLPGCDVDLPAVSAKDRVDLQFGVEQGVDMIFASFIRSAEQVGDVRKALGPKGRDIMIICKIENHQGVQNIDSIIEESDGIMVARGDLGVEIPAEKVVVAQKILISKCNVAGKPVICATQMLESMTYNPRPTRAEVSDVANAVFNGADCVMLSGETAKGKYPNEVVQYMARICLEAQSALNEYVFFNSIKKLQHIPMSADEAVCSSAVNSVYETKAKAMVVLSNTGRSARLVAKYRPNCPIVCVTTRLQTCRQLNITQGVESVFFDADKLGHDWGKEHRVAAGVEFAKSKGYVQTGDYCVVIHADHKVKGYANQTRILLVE
Procedure, shortened: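 The enzyme is a highly purified E451W mutant of LmPYK used at 0.2 nM. It converts 0.5 mM PEP and 0.1 mM ADP over 1 h at room temperature; product ATP is quantified by luciferase luminescence relative to DMSO controls.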

[13] = biological target: Pyruvate kinase PKM (Homo sapiens) (UniProt P14618); experiment: qHTS Assay for Activators of Human Muscle Pyruvate Kinase (AID 954; active = well fitted curve in the direction sought with a large enough effect, not every such curve was filed as active;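 also: 0% = uninhibited enzyme and -100% = no enzyme or full thiadiazolimine inhibition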)
Sequence of Pyruvate kinase PKM (Homo sapiens) (P14618 whole entry, looked up): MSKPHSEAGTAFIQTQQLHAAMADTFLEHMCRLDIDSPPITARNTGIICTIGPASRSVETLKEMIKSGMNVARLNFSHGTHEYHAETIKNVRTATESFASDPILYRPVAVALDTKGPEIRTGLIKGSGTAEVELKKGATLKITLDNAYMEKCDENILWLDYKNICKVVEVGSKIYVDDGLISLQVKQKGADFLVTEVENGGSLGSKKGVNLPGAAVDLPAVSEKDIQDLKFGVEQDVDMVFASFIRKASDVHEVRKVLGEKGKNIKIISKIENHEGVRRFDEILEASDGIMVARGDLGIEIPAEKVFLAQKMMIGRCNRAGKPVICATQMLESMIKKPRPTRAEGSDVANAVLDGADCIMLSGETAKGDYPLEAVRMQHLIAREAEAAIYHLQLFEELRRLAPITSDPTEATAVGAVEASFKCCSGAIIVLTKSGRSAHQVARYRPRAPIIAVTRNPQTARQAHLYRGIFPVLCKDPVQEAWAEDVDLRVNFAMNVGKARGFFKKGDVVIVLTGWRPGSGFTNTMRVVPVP
Procedure, shortened: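 Luminescence from a luciferase ATP-detection/stop reagent reported PKM2 activity. Reactions contained 0.1 nM purified human enzyme, 0.5 mM PEP, 0.1 mM ADP and 7 mM MgCl2 at pH 7.2, run 1 h at RT.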

[14] = biological target: Alpha-galactosidase A (Homo sapiens) (UniProt P06280); experiment: Counterscreen for Glucocerebrosidase Inhibitors: qHTS Assay for Human alpha-Galactosidase at pH 4.5 (AID 992); also: 0% is about no effect
Sequence of Alpha-galactosidase A (Homo sapiens) (P06280 whole entry, looked up): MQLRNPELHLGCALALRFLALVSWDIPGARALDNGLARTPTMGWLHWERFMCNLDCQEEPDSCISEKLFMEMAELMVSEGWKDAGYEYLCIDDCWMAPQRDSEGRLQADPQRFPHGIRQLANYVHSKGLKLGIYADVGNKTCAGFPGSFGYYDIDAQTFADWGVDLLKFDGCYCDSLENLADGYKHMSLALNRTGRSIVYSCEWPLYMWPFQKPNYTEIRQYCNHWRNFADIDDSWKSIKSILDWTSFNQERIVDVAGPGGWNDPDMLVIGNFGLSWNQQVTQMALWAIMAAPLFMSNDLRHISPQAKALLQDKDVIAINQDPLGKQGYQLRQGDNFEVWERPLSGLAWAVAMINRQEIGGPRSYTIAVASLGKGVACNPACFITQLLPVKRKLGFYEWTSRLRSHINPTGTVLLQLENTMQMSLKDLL
Procedure, shortened: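 Enzyme at 2 nM final was combined with compound (0.7 nM to 77 uM) and 80 uM 4-methylumbelliferyl alpha-D-galactopyranoside in 50 mM citric acid, 0.005% Tween-20, pH 4.5. After 20 min at room temperature, fluorescence was read (Ex 365/Em 440 nm); AC50 came from Hill fits.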

[15] = biological target: alpha-glucosidase (Oryza sativa, rice) (UniProt Q653V4); experiment: Counterscreen for Glucocerebrosidase Inhibitors: qHTS Assay for Rice alpha-Glucosidase at pH 5.0 (AID 997);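 also: 0% = full activity with enzyme and -100% = basal without enzyme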
Procedure, shortened: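 Rice alpha-glucosidase (4 nM final) with 400 uM 4-methylumbelliferyl-alpha-D-glucopyranoside in citrate buffer pH 5.0, 20 min at room temperature, stopped at pH 10; fluorescence 365/440 nm, compounds 0.7 nM–77 uM, AC50 from Hill fits.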

[16] = Validation of Assay for Modulators of Lamin A Splicing (AID 1459; active = well fitted curve in the direction sought with a large enough effect in the signal ratio; the % refers to the signal ratio;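 also: cells exposed to compound for two days before reading; 0% is about no effect; ratio rise marks activators and ratio drop marks inhibitors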)
Procedure, shortened: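 HeLa S3 lamin A-EGFP/DsRed2 stable clone, 600 cells/well, Opti-MEM 2% FBS; compounds by pin tool; 48 hrs, 37 °C/5% CO2; Acumen 488 nm scan, objects 10-100 um; GFP/RFP intensity ratio.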

[17] = biological target: DNA repair nuclease/redox regulator APEX1 (Homo sapiens) (UniProt P27695); experiment: qHTS Validation Assay for Inhibitors of the Human Apurinic/apyrimidinic Endonuclease 1 (APE1) (AID 1705)
Sequence of DNA repair nuclease/redox regulator APEX1 (Homo sapiens) (P27695 whole entry, looked up): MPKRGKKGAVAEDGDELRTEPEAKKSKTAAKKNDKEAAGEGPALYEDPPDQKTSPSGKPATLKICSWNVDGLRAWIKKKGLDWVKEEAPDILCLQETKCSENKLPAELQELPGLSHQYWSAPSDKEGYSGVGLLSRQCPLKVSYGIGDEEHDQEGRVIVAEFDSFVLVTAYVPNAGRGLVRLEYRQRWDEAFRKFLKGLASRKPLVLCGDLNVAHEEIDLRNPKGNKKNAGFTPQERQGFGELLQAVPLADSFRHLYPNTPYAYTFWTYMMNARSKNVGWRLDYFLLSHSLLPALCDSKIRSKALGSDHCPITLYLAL
Procedure, shortened: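 qHTS, 1536-well. APE1 + cpd 15 min RT → 50 nM TAMRA/BHQ-2 THF-abasic dsDNA substrate → kinetic fluorescence, 3 reads/60 s; delta(read3−read1) = reaction progress. No-enzyme buffer = negative control.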

[18] = Counterscreen for APE1 Inhibitors: Fluorescent Dye Displacement Validation Assay (AID 1707);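 also: plate controls were ThO with dsDNA and no compound for no effect and ThO without dsDNA for full effect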
Procedure, shortened: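 Thiazole Orange displacement from dsDNA: 250 nM ThO with 50 nM TAMRA-labelled abasic-site (tetrahydrofuran) duplex in 50 mM Tris-HCl pH7.5, 50mM NaCl, 2 mM MgCl2, 0.01% Tween-20. Loss of endpoint fluorescence (ex 480 nm, em 540 nm) flags DNA binders.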

[19] = biological target: Endonuclease 4 (Escherichia coli (strain K12)) (UniProt P0A6C1); experiment: Counterscreen for APE1 Inhibitors: qHTS Validation Assay for Inhibitors of Endonuclease IV (AID 1708); also: % is scaled to controls: 0 for no effect and ±100 for the full control effect
Procedure, shortened: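 2 nM enzyme was preincubated with compounds for 15 min at room temperature in 50 mM Tris-HCl pH 7.5, 50 mM NaCl, 2 mM MgCl2, 1 mM DTT, 0.01% Tween-20. 50 nM THF-abasic TAMRA/BHQ-2 duplex substrate started the reaction.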

COc1[nH]c2ccc(F)cc2c1C(=O)OCC1CCN(CCNS(C)(=O)=O)CC1
inactive: activity change, negative = inhibition [1] 1.52% | activity change, negative = inhibition [2] 0.0444% | activity, negative = inhibition [3] 16.9% | Potency [4] > 46 µM | Potency [5] > 46 µM | Potency [6] | Potency [7] | outcome [8] | Potency [9] | Potency [10] | Potency [11] | Potency [12] | outcome [13] | outcome [14] | outcome [15] | outcome [16] | Potency [17] | Potency [18] | Potency [19]
